# Measured values reported in the supplement of paper PMC6555819.
# Assays:
# Assay in all cases: PBM binding z-score (relative to random genomic background probes); higher = stronger binding; sequences stand for … in GC…GCGATTGACAGCGTAGAATGAAGG
# [1] = system: FXR:RXRa (NR concentration 270 nM, RXRa partner concentration 90 nM)
# Method in brief: (§1)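 Ligand-free nuclear receptor dimers were bound for 1 h to custom Agilent 4×180K protein-binding microarrays. Detection used antibodies against each partner (one per run). Binding z-scores rest on regression-normalized fluorescence, with random background probes as the reference.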
# [2] = system: LXRa:RXRa (NR concentration 270 nM, RXRa partner concentration 90 nM)
# Method in brief: as §1
# [3] = system: LXRa homodimer (NR concentration 270 nM)
# Method in brief: as §1
# [4] = system: LXRb:RXRa (NR concentration 270 nM, RXRa partner concentration 90 nM)
# Method in brief: as §1
# [5] = system: LXRb homodimer (NR concentration 270 nM)
# Method in brief: as §1
# [6] = system: PPARa:RXRa (NR concentration 270 nM, RXRa partner concentration 90 nM)
# Method in brief: as §1
# [7] = system: PPARg:RXRa (NR concentration 180 nM, RXRa partner concentration 90 nM)
# Method in brief: as §1
# [8] = system: PPARg:RXRa 270nM:90nM, anti-RXR (NR concentration 270 nM, RXRa partner concentration 90 nM)
# Method in brief: as §1
# [9] = system: PPARg:RXRa 30nM:10nM, anti-RXR (NR concentration 30 nM, RXRa partner concentration 10 nM)
# Method in brief: as §1
# [10] = system: PPARg:RXRa 90nM:30nM, anti-RXR (NR concentration 90 nM, RXRa partner concentration 30 nM)
# Method in brief: as §1
Sequence,PBM binding z-score [1],PBM binding z-score [2],PBM binding z-score [3],PBM binding z-score [4],PBM binding z-score [5],PBM binding z-score [6],PBM binding z-score [7],PBM binding z-score [8],PBM binding z-score [9],PBM binding z-score [10]
TGAAAGAGGTTAAAGATCAGGGAACGTGGCGTCG,3.91,3.07,0.208,2.03,0.261,4.59,4.87,5.44,3.46,5.15
CAGCCTAGGTCAGGGCCACTATAGGAGGAACGTT,1.85,1.24,-0.48,0.816,-0.559,2.18,1.36,1.27,-0.111,0.592
ACTAGTAGTTGAGACGAGGGCAACCGATAGGTTG,0.415,0.0058,-0.401,-0.109,-0.494,0.237,0.537,-0.227,-0.398,-0.329
CCTGCTAGGTCAATGGACAGCTAAAGCAGCTCGC,2.71,2.11,-0.488,1.29,-0.325,2.73,1.63,2.17,0.0027,1.05
GGAACGAGGGCATTCGAGTTTATAGCATGGCGAT,1.12,4.61,0.296,0.629,-0.537,1.57,0.982,0.798,-0.0706,0.209
TCTATTAGTTGAAGGGCAACCGTCGAGTCCGTTT,0.742,0.933,0.368,0.792,0.191,0.493,-0.355,2.08,3.65,2.84
AGGCAAAGTTCAGGACGAGGTAACGTAAAGCACG,4.22,3.64,1.15,1.9,0.202,3.37,3.33,4.04,1.44,3.05
TCTCGTAGGACACGAAGGTCAGAGCTTTCCAGAG,0.999,0.907,0.334,1.08,-0.838,1.85,0.478,1.91,2.61,2.45
CTACCAAGGTGAACAAGGTCGTTCATTACTATTC,2.27,3.01,1.12,2.9,0.239,3.12,1.29,1.56,0.212,0.958
GGAACGAGGGCAAGGTGATAGCAGAGTTTGATGG,0.873,0.623,-0.0759,0.183,-0.496,1.74,1.76,1.89,0.199,1.19
GATACAGGGTCAGCTAGAGGCCATAGTATGGAAA,4.67,3.04,-0.128,2.94,-0.352,4.53,4.05,3.34,0.897,2.51
TTAGCAAGGTGAAGGTCGTTGATCCCTCTGTAGA,1.98,1.6,-0.45,0.97,-0.841,2.38,1.94,3.32,1.18,2.64
GAACCAAGGTGAATAGGTCGTTGATGAGTAGGCG,0.855,0.803,-0.0902,0.55,-0.922,2.46,1.74,1.97,0.275,1.25
TAGCCTACGTCATGCGGGCCAGTATAGTGTCGGC,-0.993,-0.942,-0.548,-1.15,-0.753,-0.592,0.156,-0.778,-0.767,-0.769
GCTGCTACGTCAACTGATGGTCAGCTAAAGCTCG,-0.601,-0.63,-0.84,-0.799,-1.1,-0.483,-0.201,-0.736,-0.808,-0.829
ATCCCTAGGTAACAAGTTCAGTGAAAGAGAGGAC,0.484,0.833,0.361,0.843,0.823,0.724,0.555,0.236,0.0944,0.289
TCTAGTTGGTCAAAGGTCAGACACTCGAAATGCG,4.59,4.69,2.66,4.41,1.43,5.67,11.3,9.55,11.6,11.6
TCTATTAGTTGAAGAGCAACCGACGAGTCCGTTT,0.119,0.663,-0.0692,0.436,0.0793,0.395,-0.0464,1.45,3.13,2.28
